Only some compounds are listed: those with a hit (about 19% of all), similar ones and a draw of the others.
SARS PLpro yeast: SARS-CoV PLP inhibition in yeast. S. cerevisiae expressing SARS-CoV PLpro, growth rescue. Potency, µM (titrated, usually from 32.9 µM), without a hit: top-dose activity, positive = growth rescue, actives largely listed as activators. actives 0.19% (n = 330,000). AID 485353; calls by dose curve; further: potency means the concentration at half of the fitted maximal effect; 0% is about no effect; nearly all actives have a fitted effect of over 55% in size
Shiga toxin inh: Shiga toxin inhibition; AID 2315; Vero cells, Shiga toxin protein synthesis inhibition reporter; inhibition, % at 38.7 µM; actives 9.2% (n = 290,000); in the data active means inhibition mostly above about 28%, no sharp cut-off; inactive means mostly below about 43%; further: 0% is about no effect
AMA1-RON2 inh: inhibitors of Plasmodium falciparum AMA1-RON2 interaction; actives 0.2% (n = 360,000); Potency, µM (highest dose often 58.2 µM), for the others: top-dose activity change, negative = inhibition, usual class: inhibitors; AlphaScreen AMA1-biotinylated RON2 peptide binding;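 further: potency means the concentration at half of the fitted maximal effect; 0% = vehicle wells and -100% = peptide control; nearly all actives have a fitted effect of over 45% in size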
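AMA1 (3D7) with his tag at 25 nM final met compounds first, then biotinylated RON2 peptide at 25 nM; detection used donor plus acceptor beads, 10 µg/mL apiece, read by AlphaScreen after 30 min at room temperature.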
Pf growth 96h: inhibits malaria parasite growth, 96 h; P. falciparum luciferase reporter growth, 96 h; Potency, µM (series often up to 28.7 µM), for the others: at the top dose activity change, negative = inhibition, most hits filed as inhibitors; actives 6.9% (n = 320,000); AID 504834; further: potency means the concentration at half of the fitted maximal effect; on the % scale 0 is the no-effect control and ±100 the full control effect
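Erythrocytes infected with luciferase-expressing P. falciparum were dispensed at 2% hematocrit and 0.05% parasitemia (final), then incubated with compounds 96 hours at 37 C in 5% CO2. Luminescence after detection reagent addition reported growth.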
CHX counter: counter-screen hit for Shiga toxin inhibitors, cycloheximide | actives 12% (n = 300,000) | cell reporter, cycloheximide protein synthesis inhibition counterscreen | max response, %; in the data active means max response mostly above about 13%, no sharp cut-off; inactive means mostly below about 14%; further: read at 38.3 µM for the half of the compounds with a filed dose; 0% is about no effect
Pf growth 48h: inhibits P. falciparum growth in the first generation, 48 h; Potency, µM (highest dose often 28.7 µM), inactives show at the highest dose activity change, negative = inhibition, most hits filed as inhibitors; actives 5.9% (n = 310,000); P. falciparum luciferase growth in erythrocytes, 48 h; further: potency means the concentration at half of the fitted maximal effect; on the % scale 0 is the no-effect control and ±100 the full control effect
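Growth was read as firefly luciferase luminescence after a 48 h, 37 C, 5% CO2 exposure of compounds to reporter-bearing P. falciparum cultures (0.1% parasitemia, 2% hematocrit final) in Albumax-supplemented RPMI 1640.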
* = called active by the depositor; ? = inconclusive; . = no result given; + = active, no number; [ ] = remark or other dose. Unless noted, the call rests on the fitted dose curve; in most records, active means well fitted curve in the direction sought with a large enough effect; inconclusive means small, poorly fitted or top-dose-only effect, or another doubt; inactive means no such curve, though single readings can be large; an effect the other way counts as inactive or inconclusive.

SMILES | SARS PLpro yeast | Shiga toxin inh | AMA1-RON2 inh | Pf growth 96h | CHX counter | Pf growth 48h
COc1ccc(S(=O)(=O)Cc2ccc(C(=O)N3CCC(C(N)=O)CC3)o2)cc1 | -2% | 4 | 9% | -18% | -2 | .
Cc1nc(-c2ccccc2)cc(=O)[nH]1 | -7% | 13 | -4% | 15% | 4 | 52%
O=C(NCCc1ccccc1)c1cc(-c2ccncc2)nc2ccc(S(=O)(=O)N3CCOCC3)cc12 | 0% | -9 | 0% | -1% | 5 | -19%
COc1ccc(/C=C/C(=O)Nc2ccccc2)cc1OC | -2% | 127* | 8% | 191% | 36* | 240%
Cc1cc(C)c(C#N)c(N2CCN(c3ccccc3F)CC2)n1 | -1% | -18 | -2% | 12µM* | -1 | 29%
NC(=O)CSc1nc2ccc([N+](=O)[O-])cc2[nH]1 | -1% | -13 | 14% | -1% | 0 | 11%
CC(Sc1nnc(Nc2ccccc2)s1)C(=O)Nc1nc(-c2ccccc2)cs1 (centres undefined) | -1% | 46 | -2% | ? | 16 | ?
COC(=O)N/N=C/c1cc(C)n(-c2ccc(Br)cc2)c1C | -2% | 22 | 1% | ? | 9 | ?
CCn1c2ccccc2c2cc([N+](=O)[O-])ccc21 | -1% | -4 | -29% | 4% | -3 | ?
CCOC(=O)c1c(-c2ccc(-c3ccccc3)cc2)csc1NC(=O)c1cccc(N2C(=O)CCC2=O)c1 | 3% | -4 | -18% | 5.2µM* | 5 | -2%
O=C(CSc1nnc(-c2ccccn2)o1)Nc1ccccc1 | -1% | 65* | 86% | ? | 20 | 87%
CCC(C)N(NC(C)=O)c1nc(Cl)nc(NC(C)C)n1 (centres undefined) | -5% | -5 | 15% | ? | -3 | 2.1µM*
C/C=C/C(=O)[C@@H](C)[C@@H](/C=C/C[Si](C)(C)C)C(C)C | . | -10 | . | . | -3 | .
c1ccc(Cn2c3ccccc3c3nnc(SCCN4CCCCC4)nc32)cc1 | 0% | 0 | -1% | ? | -2 | 9.3µM*
CS(=O)CCC(NS(=O)(=O)c1ccccc1)C(=O)O (centres undefined) | 9% | -6 | 3% | 9.3µM* | -2 | ?
Cc1onc(-c2ccccc2Cl)c1C(=O)NCc1nnnn1-c1ccc(F)c(F)c1 | . | . | 17% | . | . | .
CCCC[C@]12Cc3ccccc3C(O1)c1c(cc(-c3ccccc3)oc1=O)O2 | -17%[6.58 µM] | + | . | 1.5µM* | 13 | 0.43µM*
COc1ccccc1NC(=O)c1c(N=Cc2c(O)ccc3ccccc23)cnn1C | 1% | 11 | 79% | ? | 0 | 7.4µM*
C=CCn1c2ccccc2c2nnc(SCCCn3c(=O)[nH]c4ccccc43)nc21 | -20% | -6 | -8% | -11% | 1 | 13µM*
O=C(O)c1cccc(N2C(=O)c3ccc4c5c(ccc(c35)C2=O)C(=O)N(c2cccc(C(=O)O)c2)C4=O)c1 | 0% | 3 | -4% | 7% | -2 | -3%
c1ccc(-c2ccccc2-c2nc(-c3ccncc3)no2)cc1 | -11% | 7 | 3% | 14% | -1 | ?
O=C(CSc1nc(-c2ccc(F)cc2)cs1)N1CCOCC1 | 0% | 77 | -6% | 2% | 45* | 125%
Cc1ccc(S(=O)(=O)N2N=C3CCCCC3C2(O)C(F)(F)F)cc1 (centres undefined) | 1% | 53 | -15% | 25% | 4 | ?
Cc1nn(-c2ccccc2)c2sc(C(=O)C(C#N)c3ccccn3)cc12 (centres undefined) | 11% | 15 | . | 48% | -4 | 26%
CCCCC(=O)NC(=O)NC(c1ccccc1)c1ccccc1 | 0% | 8 | 8% | ? | 1 | ?
COc1cccc(OC)c1C(=O)Nc1cccc(C(=O)Nc2cccc(C(=O)O)c2)c1 | 0% | -3 | 1% | 215% | -1 | 111%
O=C(c1ccc(NS(=O)(=O)c2cccc(C(F)(F)F)c2)cc1)N1CCCC1 | 12% | -6 | 2% | 10µM* | 0 | 0%
O=S(=O)(Nc1ncn[nH]1)c1ccc(Cl)cc1 | 4% | -4 | 19% | 4%[5.75 µM] | 1 | 4%
Cc1ccc(NC(=O)CC(C)S(=O)(=O)c2ccc3c(c2)NC(=O)CO3)cc1C (centres undefined) | -1% | -4 | 0% | 12µM* | 18 | ?

Source: PubChem BioAssay
